High-throughput results (PubChem BioAssay)
In the library only some 17% were active in any assay of this set; here they are far more common.
TDP1 cell noCPT – qHTS for Inhibitors of human tyrosyl-DNA phosphodiesterase 1 (TDP1): qHTS in cells in absence of CPT. DT40 Tdp1-/- hTDP1 cells, no CPT, ATP luminescence, 48 h. hit rate 15% among 420,000. Potency, µM (titrated, usually from 46.2 µM), without a hit: top-dose activity change, negative = growth inhibition, hits mostly inhibitors; also: % is scaled to controls: 0 for no effect and ±100 for the full control effect; nearly all actives have a fitted effect of over 55% in size
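Luminescent ATP content (CellTiter-Glo) served as the growth readout. Knockout chicken DT40 cells expressing human TDP1 were exposed to compounds without camptothecin for a minimum 48 hr at 37 °C.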
S2 tox – reduces viability in counter-screen for ATXN expression inhibitors; Potency, µM (top dose mostly 56.7 µM), hits mostly cytotoxic; S2 cells (HEK-293 line with an ATXN2-luciferase reporter) viability, CellTiter-Fluor protease fluorescence, 24 h; hit rate 0.49% among 400,000; also: nearly all actives have a fitted effect of over 40% in size
HepG2 tox – kills HepG2 cells in TGF-b inhibitor counter-screen; HepG2 CAGA-GFP viability, ATP luminescence, 18 h; Potency, µM (top dose mostly 46.1 µM), inactives show at the highest dose activity change, negative = cytotoxicity, most hits filed as cytotoxic; hit rate 0.76% among 410,000; AID 588856
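CellTiter-Glo luminescence gave cytotoxicity after 18 hours at 37 degrees C. The cells were HepG2 CAGA-GFP in 1% FBS DMEM, stimulated with 500 pg/mL TGF-beta after compound addition. %Activity was normalised to no-cell wells (complete cell-killing) and DMSO (no toxicity), and curves were fitted and classified.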
TGFb inhibitor – blocks TGF-b signaling; HepG2 CAGA-GFP TGF-b/SMAD3 reporter, GFP fluorescence, 18 h; TGF-beta stimulated, 500 pg/mL final; hit rate 1.2% among 410,000; Potency, µM (titrated, usually from 46.1 µM), for the others: at the highest dose activity, negative = inhibition, hits mostly inhibitors; AID 588855; also: % is scaled to controls: 0 for no effect and ±100 for the full control effect; nearly all actives have a fitted effect of over 65% in size
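Inhibition was scored as loss of TGF-beta-induced (500 pg/mL final, 18 hours, 37 degrees C) GFP in HEPG2 cells carrying a CAGA-GFP reporter, in DMEM with 1% FBS. Well GFP was summed per cell; Activity was normalised to unstimulated and stimulated DMSO wells, then concentration-response fitting.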
DT40 TDP1 CPT – growth inhibition of DT40 Tdp1-/-;hTDP1 cells with camptothecin (screen for TDP1 inhibitors); Potency, µM (doses to about 46.2 µM), without a hit: at the highest dose activity change, negative = growth inhibition, actives largely listed as inhibitors; chicken DT40 Tdp1-/-;hTDP1 cells + 20 nM CPT, ATP luminescence, 48 h; AID 686979; hit rate 12% among 420,000; also: % is scaled to controls: 0 for no effect and ±100 for the full control effect; nearly all actives have a fitted effect of over 55% in size
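Cell growth measured by CellTiter-Glo luminescence after a minimum 48 h, 37 C compound exposure with 20 nM CPT in Tdp1-knockout DT40 cells stably expressing hTDP1, seeded 400/well; qHTS titration format.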
ATXN2 expr inh – ATXN2 expression inhibition; Potency, µM (top dose mostly 57 µM), without a hit: at the top dose activity change, negative = inhibition, most hits filed as inhibitors; HEK-293 ATXN2-luciferase reporter, luminescence, 24 h; hit rate 0.72% among 360,000; AID 1745845; also: % is scaled to controls: 0 for no effect and ±100 for the full control effect; nearly all actives have a fitted effect of over 55% in size
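ATXN2-luciferase reporter cells (luciferase flanked by upstream and downstream ATXN2 gene portions) were treated 24 h at 37 °C with compounds at up to 57 uM. SteadyGlo luminescence gave expression; GF-AFC fluorescence gave viability.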
* marks the source's active call; other numbers are inactive results; ! = not active in a repeat; [ ] = dose if it differs, or a comment. Calls follow the shape of the dose curve; as a rule, active = well fitted curve in the direction sought with a large enough effect; inconclusive = small, poorly fitted or top-dose-only effect, or another doubt; inactive = no such curve, though single readings can be large; an effect the other way counts as inactive or inconclusive. Potency is read from the fitted curve at half-maximal effect.

`COc1ccc(CNS(=O)(=O)c2ccc(-n3cccn3)cc2)cc1` gave TDP1 cell noCPT inconclusive, S2 tox inactive, HepG2 tox -2.3%, TGFb inhibitor 1.4%, DT40 TDP1 CPT inconclusive and ATXN2 expr inh 3.5%.
O=C(c1ccnc(-n2cnnn2)c1)N1CCOc2ccc(C(O)CCc3ccccc3)cc2C1 (stereo not given) was read as TDP1 cell noCPT -18.8%, S2 tox inconclusive and DT40 TDP1 CPT -28.7%.
OCC1(Cc2ccc(Cl)cc2)CCN(CCCc2ccccc2)CC1 was read as TDP1 cell noCPT 23.1µM*, S2 tox inactive, HepG2 tox -63.6%, TGFb inhibitor inconclusive, DT40 TDP1 CPT inconclusive and ATXN2 expr inh -33.8%.
C[C@@H](c1ccccc1)N1C[C@H](COCc2ccccc2)Oc2cc(N3CC[C@@H](O)C3)ccc2S1(=O)=O was read as TDP1 cell noCPT inconclusive, S2 tox inconclusive, DT40 TDP1 CPT inconclusive and ATXN2 expr inh -17.7%.
For COc1ccc(-c2csc3ncnc(Nc4ccc(OC)c(OC)c4)c23)cc1 the results were TDP1 cell noCPT 8.2µM*, S2 tox inconclusive, HepG2 tox -41.1%, TGFb inhibitor 10µM*, DT40 TDP1 CPT inconclusive and ATXN2 expr inh inconclusive.
Screening C[C@H]1COC(=O)[C@@H](CC(=O)OC(C)(C)C)C/C=C\C[C@@H](CC(=O)N(CCO)Cc2ccccc2)C(=O)N1 returned TDP1 cell noCPT inconclusive, S2 tox inactive, HepG2 tox -17.9%, TGFb inhibitor -8.2%, DT40 TDP1 CPT inconclusive and ATXN2 expr inh 5.2%.
`O=C(c1ccccc1)c1c2c(cc3sc4ccccc4[n+]13)-c1cccc3cccc-2c13` gave TDP1 cell noCPT 2.31µM*, S2 tox 10µM*, HepG2 tox -41.8%, TGFb inhibitor 94.3%, DT40 TDP1 CPT 4.61µM* and ATXN2 expr inh inconclusive.
`CC(=O)Nc1ccc(S(=O)(=O)N(C)CC(=O)Nc2ccccc2N2CCCC2)cc1` gave TDP1 cell noCPT inconclusive, S2 tox inactive, HepG2 tox -6.0%, TGFb inhibitor -4.0%, DT40 TDP1 CPT inconclusive and ATXN2 expr inh 0.4%.
Screening COc1cc(C(=O)N2c3ccccc3CCC2C)cc(OC)c1OC (stereo not given) returned TDP1 cell noCPT 9.2µM*, S2 tox inconclusive, HepG2 tox -3.8%, TGFb inhibitor -19.5%, DT40 TDP1 CPT 18.4µM* and ATXN2 expr inh -16.6%.
COc1cccc(/C=N/NC(=O)C(=O)N/N=C/c2cccc(OC)c2O)c1O was read as TDP1 cell noCPT 1.64µM*, S2 tox inactive, HepG2 tox -19.2%, TGFb inhibitor -7.9%, DT40 TDP1 CPT 1.03µM* and ATXN2 expr inh 0.0%.
N#Cc1c(NC(=O)c2cnccn2)sc2c1CCCC2 was read as TDP1 cell noCPT 11.6µM*, S2 tox inactive, HepG2 tox 4.2%, TGFb inhibitor -3.2%, DT40 TDP1 CPT 9.2µM* and ATXN2 expr inh 0.0%.
For OCCOCCN1CCN(C2=Nc3ccccc3Sc3ccccc32)CC1 the results were TDP1 cell noCPT 18.8µM*!, S2 tox inactive, HepG2 tox -10.1%, TGFb inhibitor -9.2%, DT40 TDP1 CPT 23.7µM*! and ATXN2 expr inh -3.0%.
Screening COc1ccccc1NC(=O)c1ccc(S(=O)(=O)N(C)c2ccccc2OC)cc1 returned TDP1 cell noCPT inconclusive, S2 tox inactive, HepG2 tox -23.9%, TGFb inhibitor -3.6% and DT40 TDP1 CPT inconclusive.
`CN(C)C(=O)c1ccc(-c2nc(Nc3ccccc3)c3ccccc3n2)cc1` gave TDP1 cell noCPT 16.4µM* and DT40 TDP1 CPT inconclusive.
`CCCCC(c1nc2ccccc2[nH]1)N(C(=O)c1ccccc1)c1ccccc1[N+](=O)[O-]` (stereo not given) gave TDP1 cell noCPT inconclusive, S2 tox inconclusive, HepG2 tox 2.4%, TGFb inhibitor inconclusive, DT40 TDP1 CPT inconclusive and ATXN2 expr inh -1.9%.
Cc1ccc(NC(=S)NCc2ccc(F)cc2)c(C)c1 was read as TDP1 cell noCPT -20.4%, S2 tox inactive, HepG2 tox -28.8%, TGFb inhibitor -11.1%, DT40 TDP1 CPT -14.7% and ATXN2 expr inh 0.9%.
`CCOC(=O)c1ccc(NC(=O)c2ccc[n+]([O-])c2)cc1` gave TDP1 cell noCPT -9.0%, S2 tox inactive, HepG2 tox -1.3%, TGFb inhibitor -2.5%, DT40 TDP1 CPT 11.8% and ATXN2 expr inh 9.9%.
COc1ccc(-c2ccc(C(C)=O)cc2)cc1[C@H]1[C@H]2C=CC[C@@H](C)[C@@H]2C(=O)N1Cc1ccccc1 was read as TDP1 cell noCPT 16.4µM*, S2 tox inactive, HepG2 tox 2.6%, TGFb inhibitor -5.3%, DT40 TDP1 CPT 23.1µM* and ATXN2 expr inh -0.1%.
Screening COc1ccc(CN2CCN(Cc3ccc(Br)cc3)CC2)c(OC)c1OC returned TDP1 cell noCPT 16.4µM*, S2 tox inactive, HepG2 tox -23.9%, TGFb inhibitor inconclusive and DT40 TDP1 CPT inconclusive.
CCCCCNC(=O)c1[nH]c(C(F)(F)F)nc1-c1ccccc1 was read as TDP1 cell noCPT -24.0%, S2 tox inactive, HepG2 tox -1.9%, TGFb inhibitor inconclusive, DT40 TDP1 CPT -17.9% and ATXN2 expr inh 1.4%.
Screening CCOC(=O)C1=CN(Cc2cccc(F)c2)S(=O)(=O)N(CC)C1c1ccccc1 (stereo not given) returned TDP1 cell noCPT inconclusive, S2 tox inactive, HepG2 tox -19.2%, TGFb inhibitor inconclusive, DT40 TDP1 CPT inconclusive and ATXN2 expr inh -6.9%.
`Cc1c(C(=O)NCc2ccco2)oc2c(F)cccc12` gave TDP1 cell noCPT -11.6%, S2 tox inactive, HepG2 tox -32.5%, TGFb inhibitor -11.2% and DT40 TDP1 CPT -6.8%.
`COc1ccc(S(=O)(=O)NC(C)C(=O)NCc2cccnc2)cc1C` (stereo not given) gave TDP1 cell noCPT -17.4%, S2 tox inactive, HepG2 tox -24.5%, TGFb inhibitor -4.3%, DT40 TDP1 CPT inconclusive and ATXN2 expr inh -7.1%.
Screening Nc1ccc(CC(N)c2csc(Nc3cc(Oc4ccccc4)ncn3)n2)cc1 (stereo not given) returned TDP1 cell noCPT 23.1µM*, S2 tox inactive, HepG2 tox -27.4%, TGFb inhibitor inconclusive, DT40 TDP1 CPT inconclusive and ATXN2 expr inh -7.4%.
